HSF1 inhib: HSF1 inhibitors in luciferase reporter cells, primary screen, cell-based, NIH3T3, luminescence; NIH3T3-HGL HSE-luciferase, MG132-induced, luminescence 8 h; active compounds read low; activity change, negative = inhibition, % at 7.5 µM (by protocol); 300,000 compounds, 0.77% hits; AID 2098, 2009;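 active means more than half of replicate wells show activity change below -50%, luminescence cut by over half; inconclusive means some wells, but at most half, below -50%; inactive means no replicate well below -50%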;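 further: luciferase reports HSF-1 transcriptional activity via heat shock element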
LGR2 antag: inhibitors of bursicon-induced LGR2 CRE-luciferase signal, primary screen, cell-based, HEK293, CRE-luciferase reporter, bursicon stimulation; 380,000 compounds, 0.35% hits; AID 720647, 2013; bursicon-stimulated, 4 h; inhibition, % at 9.99 µM;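 active means drop in luminescence signal, shown as inhibition above about 50% in the replicate tests, limit read from the data, passing the limit was not always enough; inconclusive means probably only some replicates passing the limit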;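 further: agonist challenge used bursicon conditioned medium at about half maximal strength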
EBV LMP1 NFkB: EBV LMP1-driven NF-kappaB luciferase reporter inhibitors, primary screen, cell-based, luminescence, single point. LMP1-induced NF-kappaB luciferase reporter cells. inhibition, % at 12.5 µM. 350,000 compounds, 0.69% hits. AID 504558, 2011; in the data active means inhibition above about 41%; inconclusive means no clear call, values can overlap the other calls
TROY signal inh: inhibitors of TROY-driven NF-kB signaling, primary screen, Q293 LMP1-TROYcd cells, NF-kB luciferase, uHTS. Q293 LMP1-TROYcd NF-kB luciferase reporter, 4 h. inhibition, % at 10 µM. 360,000 compounds, 0.98% hits. AID 1347056, 2019;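 active means compounds whose plate-normalised and pattern-corrected inhibition of the luciferase reporter signal at the single screening dose is 50% or more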
HSF-1 act: HSF-1 activators, primary screen, NIH3T3-HGL cells, MG132 stress, luminescence, single point | activation, % at 9 µM | 300,000 compounds, 1.7% hits | NIH3T3-HGL HSF-1 luciferase reporter, 8 h; 100% = twice DMSO control signal | AID 504408, 2011;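 active means mean replicate activation of at least 50% with a set share of replicates each reaching 50%; inconclusive means only one of those two conditions met; inactive means mean below 50% and too few replicates reaching it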
TWEAK-Fn14 inh: inhibitors of TWEAK-Fn14 signaling, primary screen, luciferase reporter cells, uHTS; TWEAK-stimulated Fn14 reporter cells, luciferase luminescence, 8 h; inhibition, % at 10 µM; 360,000 compounds, 2% hits; AID 1159606, 2016; in the data active means inhibition above about 50%
Large screens that a line does not name were inactive. Shown are actives, neighbours in structure and some others; about 3.6% of the full set was active somewhere.

N#Cc1cc([N+](=O)[O-])c(-n2nnc3ccccc32)c([N+](=O)[O-])c1	none (no result: LGR2 antag)
COc1ccc(/C=C2/SC(=S)NC2=O)cc1OCc1ccccc1	TROY signal inh 51
C=CS(=O)(=O)N(Cc1ccccc1)[C@H](CO)CC(C)C	none (no result: HSF1 inhib, LGR2 antag, HSF-1 act)
CCN(CCNC(=O)CS(=O)(=O)Cc1nc(-c2cccc(OC)c2)oc1C)c1ccccc1	HSF-1 act 78 (no result: LGR2 antag)
CCOc1ccc(S(=O)(=O)NCCc2cn3ccccc3n2)cc1	none (no result: EBV LMP1 NFkB)
Nc1ccc(-c2nc3ccc([N+](=O)[O-])cc3[nH]2)cc1	none
FC(F)(F)c1cnc(NNC(=S)Nc2ccc(Cl)cc2)c(Cl)c1	TROY signal inh 59, TWEAK-Fn14 inh 61
CCc1ccc(-c2cn3nc(C)c(C)nc3n2)cc1	EBV LMP1 NFkB 84, TWEAK-Fn14 inh 60 (no result: LGR2 antag)
C[C@H](O)C#Cc1cnc2c(c1)C(=O)N([C@H](C)CO)C[C@H](C)[C@H](CN(C)C(=O)CN1CCOCC1)O2	none (no result: HSF1 inhib, EBV LMP1 NFkB, TROY signal inh, HSF-1 act, TWEAK-Fn14 inh)
O=C(NNc1ccc(F)cc1F)c1c(F)cccc1Cl	TWEAK-Fn14 inh 58
CO[C@H]1CN(C)C(=O)c2cc(NS(C)(=O)=O)ccc2OC[C@@H](C)N(C(=O)C2CCOCC2)C[C@@H]1C	none (no result: HSF1 inhib, EBV LMP1 NFkB, TROY signal inh, HSF-1 act, TWEAK-Fn14 inh)
COc1ccc2[nH]c3c(=O)n(Cc4ccc(C(=O)N5CCCCCC5)cc4)c(=S)[nH]c3c2c1	none
CC(=O)Nc1cccn(Cc2c(Cl)cccc2Cl)c1=O	none (no result: LGR2 antag)
O=C(N/N=C1\CCc2ccccc21)c1ccccc1Cl	none
Cc1ccc(OC(=O)COc2ccccc2)c(-n2nc3ccccc3n2)c1	HSF-1 act 51 (no result: LGR2 antag)
Cn1cc([N+](=O)[O-])c(C(=O)Nc2cc(Oc3cccnc3)cc([N+](=O)[O-])c2)n1	HSF-1 act 142 (no result: EBV LMP1 NFkB, TROY signal inh, TWEAK-Fn14 inh)
Cc1ccc(C(=O)NCC(=O)N(C)Cc2cccc(F)c2)s1	EBV LMP1 NFkB 51 (no result: HSF1 inhib, HSF-1 act)
C[C@@H]1CN([C@@H](C)CO)C(=O)c2cccc(NC(=O)CCCCCC(=O)Nc3ccccc3N)c2O[C@@H]1CN(C)C(=O)Nc1cccc2ccccc12	none (no result: HSF1 inhib, EBV LMP1 NFkB, TROY signal inh, HSF-1 act, TWEAK-Fn14 inh)
CC(C)C#Cc1cnc2c(c1)C(=O)N([C@H](C)CO)C[C@H](C)[C@H](CN(C)Cc1cncnc1)O2	none (no result: HSF1 inhib, EBV LMP1 NFkB, TROY signal inh, HSF-1 act, TWEAK-Fn14 inh)
CC(C)c1ccc(N(C(=O)c2csnn2)C(C(=O)NC2CCCC2)c2ccncc2)cc1 (stereo unspecified)	HSF-1 act 53
CCOC(=O)CCNC(=O)N1CCCC(C(=O)c2cccc(Cl)c2)C1 (stereo unspecified)	none
Cn1ccnc1SCC(=O)c1cccc(Br)c1	none
CC(C)NC(=O)N(C)C[C@H]1Oc2c(NS(=O)(=O)c3cn(C)cn3)cccc2C(=O)N([C@@H](C)CO)C[C@H]1C	none (no result: HSF1 inhib, EBV LMP1 NFkB, TROY signal inh, HSF-1 act, TWEAK-Fn14 inh)
O=C(O)/C=C/C(=O)N1CCN(c2ccccc2F)CC1	TROY signal inh 75
CCC(CC)c1nnc(NC(=O)c2ccc3ccccc3n2)s1	HSF-1 act 52.9
O=C(Nc1ccc(-c2nc3cccnc3s2)cc1)C1CCCO1 (stereo unspecified)	HSF1 inhib -59, LGR2 antag 90, EBV LMP1 NFkB 65, TROY signal inh 60, TWEAK-Fn14 inh 99
OCCN(CCO)CC(O)COCCC12CC3CC(CC(C3)C1)C2 (stereo unspecified)	EBV LMP1 NFkB 73 (no result: LGR2 antag)
Cc1cccc(C(C#N)c2ccc(Cl)nn2)c1 (stereo unspecified)	HSF-1 act 74
CCc1nc(SCC(=O)c2cccs2)c2oc3ccccc3c2n1	HSF-1 act 66 (no result: LGR2 antag)
O=C(NC1CCCC1)C(c1cccs1)N(Cc1ccco1)C(=O)c1csnn1 (stereo unspecified)	none (no result: LGR2 antag)
c1ccc(CN2CCN(c3ncnc4c3[nH]c3ccccc34)CC2)cc1	EBV LMP1 NFkB 53, TROY signal inh 67, TWEAK-Fn14 inh 97 (no result: LGR2 antag)
CC(OC(=O)c1ccc(O)cc1)C(=O)Nc1nc(-c2ccccc2)cs1 (stereo unspecified)	TWEAK-Fn14 inh 55 (no result: HSF1 inhib, HSF-1 act)
COc1cc(SC)ccc1C(=O)Nc1cccc(C)n1	none
O=C(N[C@@H]1CC[C@H](CCNS(=O)(=O)c2ccc(Cl)cc2)O[C@@H]1CO)c1cccnc1	none (no result: HSF1 inhib, EBV LMP1 NFkB, TROY signal inh, HSF-1 act, TWEAK-Fn14 inh)
O=C(N/N=C/c1ccc(N2CCCCC2)o1)C(O)(c1ccccc1)c1ccccc1	HSF-1 act 65.8 (no result: LGR2 antag, EBV LMP1 NFkB, TROY signal inh, TWEAK-Fn14 inh)
CCOC(=O)C1=NN(C(=O)c2ccc(OC)cc2)C(O)(c2ccc(Cl)cc2)C1 (stereo unspecified)	HSF-1 act 80
CC(C)N(Cc1nc(COc2ccccc2)no1)Cc1nccn1C	none
COc1ccc(Cl)cc1C(=O)Nc1ccc(NC(C)=O)cc1	none
CN1C(=O)c2cc(NC(=O)C3CCCCC3)ccc2OC[C@H]2O[C@@H](CC(=O)NCCc3ccncc3)CC[C@H]21	none (no result: HSF1 inhib, EBV LMP1 NFkB, TROY signal inh, HSF-1 act, TWEAK-Fn14 inh)
CC(=O)n1cc(N(C(=O)CCl)c2ccccc2)c2ccccc21	TWEAK-Fn14 inh 65.5
CCCCCc1ccc(OCCCC[n+]2ccc(C)cc2)c(CCCCC)c1	LGR2 antag 54, TROY signal inh 50, TWEAK-Fn14 inh 68 (no result: HSF1 inhib, HSF-1 act)
COc1cccc(NC(=O)N(C)C[C@H]2Oc3cc(C#CC4(O)CCCC4)ccc3S(=O)(=O)N([C@@H](C)CO)C[C@H]2C)c1	none (no result: HSF1 inhib, EBV LMP1 NFkB, TROY signal inh, HSF-1 act, TWEAK-Fn14 inh)
Cc1cc(=O)oc2c(C(=O)/C=C\c3cccs3)c(O)ccc12	HSF-1 act 61
COc1ccccc1CNC(=O)CN1C(=O)NC(c2ccccc2)(c2ccccc2)C1=O	none (no result: HSF1 inhib, HSF-1 act)
CC(C)N(Cc1ccccc1)C(=O)COC(=O)/C=C/c1cnc2ccccc2n1	HSF-1 act 62.8
COc1ccc(C2Nc3ccccc3C(=O)N2Cc2ccccc2)cc1COc1ccccn1 (stereo unspecified)	none (no result: HSF1 inhib, LGR2 antag, HSF-1 act)
COCC(=O)Nc1ccc2c(c1)OC[C@H](C)N(C(=O)C1CCCC1)C[C@@H](C)[C@H](OC)CN(C)C2=O	none (no result: HSF1 inhib, EBV LMP1 NFkB, TROY signal inh, HSF-1 act, TWEAK-Fn14 inh)
COc1ccc(-c2nnc(NC(=O)c3ccc(S(=O)(=O)N4CCCc5ccccc54)cc3)o2)cc1	EBV LMP1 NFkB 49 (no result: LGR2 antag)
Cc1ccccc1CSc1nsc(N)n1	HSF-1 act 60.5 (no result: LGR2 antag)
Cc1ccc(NC(=S)NNc2ncc(C(F)(F)F)cc2Cl)c(C)c1	none (no result: LGR2 antag)
Cc1ccc2c(Cl)c(C(=O)NCC3CCCO3)sc2c1 (stereo unspecified)	HSF-1 act 54 (no result: LGR2 antag)

Source: PubChem BioAssay
